Assay results: the supplement of paper PMC7057948, “A genome-wide approach for identification and characterisation of metabolite-inducible systems” (Nature Communications, 2020)

Tests used:
Settings in all cases: inducer concentration 5 mM; 6 h; Cupriavidus necator H16; minimal medium + 0.4% gluconate
[1] = tested on: AcoR/P_H16_RS19445 acetoin biosensor (pEH052); assay: relative induction of RFP reporter vs primary effector; higher = stronger activation
Experimental: (§1)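 Orthogonality screen of 21 primary inducers against 21 transcription factor/inducible promoter–mRFP biosensors in C. necator H16 in minimal medium, robotic 96-well format, 5 mM inducer, 30 °C. OD-normalised RFP fluorescence was read 6 h later and expressed as relative induction (%) = 100 × (FL compound − FL uninduced)/(FL primary inducer − FL uninduced); mean of n=4. Cognate pairs (100% by definition) omitted.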

[2] = tested on: AraC/P_araBAD L-arabinose biosensor (pEH176); assay: as above
Experimental: as §1

[3] = tested on: BadR/P_H16_RS27200 cyclohexanecarboxylate biosensor (pEH159); assay: as above
Experimental: as §1

[4] = tested on: BenM/P_H16_RS09790 benzoate biosensor (pEH148); assay: as above
Experimental: as §1

[5] = tested on: FdsR/P_H16_RS03165 formate biosensor (pEH134); assay: as above
Experimental: as §1

[6] = tested on: GabR/P_H16_RS23655 GABA biosensor (pEH256); assay: as above
Experimental: as §1

[7] = tested on: HpdA/P_H16_RS24175 L-tyrosine biosensor (pEH158); assay: as above
Experimental: as §1

[8] = tested on: NahR/P_H16_RS08125 salicylate biosensor (pEH042); assay: as above
Experimental: as §1

[9] = tested on: OapR/P_H16_RS01330 beta-alanine biosensor (pEH147); assay: as above
Experimental: as §1

[10] = tested on: PcaQ/P_H16_RS30145 3,4-dihydroxybenzoate biosensor (pEH161); assay: as above
Experimental: as §1

[11] = tested on: PhgR/P_H16_RS05530 phenylglyoxylate biosensor (pEH155); assay: as above
Experimental: as §1

[12] = tested on: SauR/P_H16_RS13695 sulfonatoacetate biosensor (pEH157); assay: as above
Experimental: as §1

[13] = tested on: TtdR/P_H16_RS10665 tartrate biosensor (pEH083); assay: as above
Experimental: as §1

[14] = tested on: XdhR/P_H16_RS05055 xanthine biosensor (pEH154); assay: as above
Experimental: as §1

[15] = tested on: heterologous L-rhamnose-inducible system; assay: as above
Experimental: as §1

[16] = tested on: heterologous acrylate-inducible system; assay: as above
Experimental: as §1

[17] = tested on: heterologous cumate-inducible system; assay: as above
Experimental: as §1

[18] = tested on: heterologous itaconate-inducible system; assay: as above
Experimental: as §1

[19] = tested on: AcoR/P_H16_RS19445 acetoin biosensor (pEH052); assay: relative induction of RFP reporter vs primary effector (background-corrected); higher = stronger activation of the biosensor
Experimental: (§2)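 C. necator H16 strains, each carrying one of 21 transcription factor/inducible promoter–mRFP biosensor plasmids, were grown in minimal medium in 96-well plates (robotic platform). Each was exposed to 46 structurally or metabolically related compounds at 5 mM at 30 °C. OD-normalised RFP fluorescence was read 6 h later and expressed as relative induction (%) = 100 × (FL compound − FL uninduced)/(FL primary inducer − FL uninduced); mean of n=4.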

[20] = tested on: AraC/P_araBAD L-arabinose biosensor (pEH176); assay: as above
Experimental: as §2

[21] = tested on: BenM/P_H16_RS09790 benzoate biosensor (pEH148); assay: as above
Experimental: as §2

[22] = tested on: FdsR/P_H16_RS03165 formate biosensor (pEH134); assay: as above
Experimental: as §2

[23] = tested on: GabR/P_H16_RS23655 GABA biosensor (pEH256); assay: as above
Experimental: as §2

[24] = tested on: HpdR/P_H16_RS18295 3-hydroxypropanoate biosensor (pEH010); assay: as above
Experimental: as §2

[25] = tested on: KynR/P_H16_RS14030 L-kynurenine biosensor (pEH136); assay: as above
Experimental: as §2

[26] = tested on: NahR/P_H16_RS08125 salicylate biosensor (pEH042); assay: as above
Experimental: as §2

[27] = tested on: OapR/P_H16_RS01330 beta-alanine biosensor (pEH147); assay: as above
Experimental: as §2

[28] = tested on: PcaQ/P_H16_RS30145 3,4-dihydroxybenzoate biosensor (pEH161); assay: as above
Experimental: as §2

[29] = tested on: PhgR/P_H16_RS05530 phenylglyoxylate biosensor (pEH155); assay: as above
Experimental: as §2

[30] = tested on: PhhR/P_H16_RS18365 L-phenylalanine biosensor (pEH137); assay: as above
Experimental: as §2

[31] = tested on: SauR/P_H16_RS13695 sulfonatoacetate biosensor (pEH157); assay: as above
Experimental: as §2

[32] = tested on: TtdR/P_H16_RS10665 tartrate biosensor (pEH083); assay: as above
Experimental: as §2

[33] = tested on: XdhR/P_H16_RS05055 xanthine biosensor (pEH154); assay: as above
Experimental: as §2

[34] = tested on: heterologous inducible system pEH002 (rhamnose/acrylate/cumate/itaconate set); assay: as above
Experimental: as §2

[35] = tested on: heterologous inducible system pEH020 (rhamnose/acrylate/cumate/itaconate set); assay: as above
Experimental: as §2

[36] = tested on: heterologous inducible system pEH040 (rhamnose/acrylate/cumate/itaconate set); assay: as above
Experimental: as §2

[37] = tested on: heterologous inducible system pEH086 (rhamnose/acrylate/cumate/itaconate set); assay: as above
Experimental: as §2
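Throughout, for relative induction of RFP reporter vs primary effector (background-corrected): RFP excited at 585 nm with emission read at 620 nm, culture medium blanks subtracted from fluorescence and absorbance prior to normalisation.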

O=C(O)CCO [3-hydroxypropanoate]
relative induction of RFP reporter [1]: -1.52% | relative induction of RFP reporter [2]: -0.0357% | relative induction of RFP reporter [3]: 0.0132% | relative induction of RFP reporter [4]: -0.029% | relative induction of RFP reporter [5]: -8.81% | relative induction of RFP reporter [6]: -1.71% | relative induction of RFP reporter [7]: -0.172% | relative induction of RFP reporter [8]: 0.0108% | relative induction of RFP reporter [9]: 3.75% | relative induction of RFP reporter [10]: -0.224% | relative induction of RFP reporter [11]: -0.286% | relative induction of RFP reporter [12]: -0.00696% | relative induction of RFP reporter [13]: -0.346% | relative induction of RFP reporter [14]: -0.715% | relative induction of RFP reporter [15]: 0.00446% | relative induction of RFP reporter [16]: 2.83% | relative induction of RFP reporter [17]: -0.514% | relative induction of RFP reporter [18]: 0.017%

NCC(N)C(=O)O (configuration not stated) [2,3-diaminopropanoate]
relative induction of RFP reporter [19]: 0.396% | relative induction of RFP reporter [20]: 0.013% | relative induction of RFP reporter [21]: 0.0534% | relative induction of RFP reporter [22]: -1.38% | relative induction of RFP reporter [23]: -1.16% | relative induction of RFP reporter [24]: 0.349% | relative induction of RFP reporter [25]: -0.43% | relative induction of RFP reporter [26]: 0.0162% | relative induction of RFP reporter [27]: 0.656% | relative induction of RFP reporter [28]: -0.0605% | relative induction of RFP reporter [29]: -0.221% | relative induction of RFP reporter [30]: 0.0532% | relative induction of RFP reporter [31]: -0.0132% | relative induction of RFP reporter [32]: -0.586% | relative induction of RFP reporter [33]: -0.1% | relative induction of RFP reporter [34]: 0.0204% | relative induction of RFP reporter [35]: -0.419% | relative induction of RFP reporter [36]: 2.94% | relative induction of RFP reporter [37]: 0.484%

O=C(O)c1ccccc1 [benzoate]
relative induction of RFP reporter [1]: 4.78% | relative induction of RFP reporter [2]: -0.00267% | relative induction of RFP reporter [3]: -0.805% | relative induction of RFP reporter [5]: -1.25% | relative induction of RFP reporter [6]: -2.52% | relative induction of RFP reporter [7]: -0.127% | relative induction of RFP reporter [8]: 0.078% | relative induction of RFP reporter [9]: -0.947% | relative induction of RFP reporter [11]: -0.295% | relative induction of RFP reporter [12]: -0.0427% | relative induction of RFP reporter [13]: -0.474% | relative induction of RFP reporter [14]: -0.493% | relative induction of RFP reporter [15]: -0.0138% | relative induction of RFP reporter [16]: -1.5% | relative induction of RFP reporter [17]: -1.2% | relative induction of RFP reporter [18]: -0.0216%

O=C(O)C1CCCC1 [cyclopentane-1-carboxylate]
relative induction of RFP reporter [19]: 9.44% | relative induction of RFP reporter [20]: 0.014% | relative induction of RFP reporter [21]: 0.298% | relative induction of RFP reporter [22]: -2.26% | relative induction of RFP reporter [23]: -1.83% | relative induction of RFP reporter [24]: -0.057% | relative induction of RFP reporter [25]: 0.335% | relative induction of RFP reporter [26]: -0.00226% | relative induction of RFP reporter [27]: 3.18% | relative induction of RFP reporter [28]: -0.184% | relative induction of RFP reporter [29]: -0.24% | relative induction of RFP reporter [30]: -0.439% | relative induction of RFP reporter [31]: 0.584% | relative induction of RFP reporter [32]: 1.99% | relative induction of RFP reporter [33]: 0.428% | relative induction of RFP reporter [34]: -0.0145% | relative induction of RFP reporter [35]: 0.409% | relative induction of RFP reporter [36]: 7.83% | relative induction of RFP reporter [37]: 0.259%

CC(=O)CCC(=O)O [levulinic acid]
relative induction of RFP reporter [19]: -2.12% | relative induction of RFP reporter [20]: 0.00636% | relative induction of RFP reporter [21]: -0.0388% | relative induction of RFP reporter [22]: -11.8% | relative induction of RFP reporter [23]: -2.89% | relative induction of RFP reporter [24]: -0.37% | relative induction of RFP reporter [25]: -0.594% | relative induction of RFP reporter [26]: -0.0149% | relative induction of RFP reporter [27]: -1.91% | relative induction of RFP reporter [28]: -0.265% | relative induction of RFP reporter [29]: -0.187% | relative induction of RFP reporter [30]: -0.623% | relative induction of RFP reporter [31]: -0.0306% | relative induction of RFP reporter [32]: 1.16% | relative induction of RFP reporter [33]: -0.941% | relative induction of RFP reporter [34]: 0.0157% | relative induction of RFP reporter [35]: -1.82% | relative induction of RFP reporter [36]: -1.61% | relative induction of RFP reporter [37]: -0.139%

O=C(O)c1ccc(O)c(O)c1 [3,4-dihydroxybenzoate]
relative induction of RFP reporter [1]: -0.382% | relative induction of RFP reporter [2]: -0.0224% | relative induction of RFP reporter [3]: -0.555% | relative induction of RFP reporter [4]: -0.0316% | relative induction of RFP reporter [5]: 8.18% | relative induction of RFP reporter [6]: -1.96% | relative induction of RFP reporter [7]: -0.149% | relative induction of RFP reporter [8]: 0.0143% | relative induction of RFP reporter [9]: -1.27% | relative induction of RFP reporter [11]: -0.535% | relative induction of RFP reporter [12]: 0.0892% | relative induction of RFP reporter [13]: -0.148% | relative induction of RFP reporter [14]: -0.547% | relative induction of RFP reporter [15]: 0.0186% | relative induction of RFP reporter [16]: -0.891% | relative induction of RFP reporter [17]: -0.667% | relative induction of RFP reporter [18]: 0.251%

NCCC(=O)O [β-alanine]
relative induction of RFP reporter [1]: -2.32% | relative induction of RFP reporter [2]: -0.0067% | relative induction of RFP reporter [3]: -0.428% | relative induction of RFP reporter [4]: -0.0408% | relative induction of RFP reporter [5]: -3.65% | relative induction of RFP reporter [6]: -1.1% | relative induction of RFP reporter [7]: -0.165% | relative induction of RFP reporter [8]: 0.0063% | relative induction of RFP reporter [10]: -0.208% | relative induction of RFP reporter [11]: -0.344% | relative induction of RFP reporter [12]: -0.0116% | relative induction of RFP reporter [13]: 0.268% | relative induction of RFP reporter [14]: -0.793% | relative induction of RFP reporter [15]: 0.0016% | relative induction of RFP reporter [16]: -2.33% | relative induction of RFP reporter [17]: -1.44% | relative induction of RFP reporter [18]: -0.489%

N[C@@H](Cc1ccc(O)cc1)C(=O)O [L-tyrosine]
relative induction of RFP reporter [1]: -2.55% | relative induction of RFP reporter [2]: 0.00497% | relative induction of RFP reporter [3]: 0.136% | relative induction of RFP reporter [4]: -0.0654% | relative induction of RFP reporter [5]: -2.95% | relative induction of RFP reporter [6]: -2.3% | relative induction of RFP reporter [8]: 0.00647% | relative induction of RFP reporter [9]: -1.24% | relative induction of RFP reporter [10]: 0.392% | relative induction of RFP reporter [11]: -0.239% | relative induction of RFP reporter [12]: 0.00275% | relative induction of RFP reporter [13]: 1.67% | relative induction of RFP reporter [14]: -1.38% | relative induction of RFP reporter [15]: 0.00824% | relative induction of RFP reporter [16]: -2.03% | relative induction of RFP reporter [17]: -2.72% | relative induction of RFP reporter [18]: 0.264%
